GAA850 FXN act – increases GAA850 frataxin promoter reporter activity; HEK293 lucGAA850 FXN promoter luciferase reporter, 24 h; percent of 10 µM SAHA response; activation, % at 6 µM; 0.56% of 360,000 active;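 active = activation above the average of all compounds screened plus 3 SD, cutoff fixed separately per campaign, cut at about 7.5% in these data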
hcDAF-12 act – activates DAF-12 receptor from parasite H. contortus; HEK293 hcDAF-12 lit1-tk-luc reporter, luminescence; 0% DMSO, 100% Δ7-dafachronic acid; activation, % at 6.8 µM; 1.4% of 370,000 active;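 active = activation above the mean of all tested compounds plus 3 SD, cut at about 5.5% in these data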
DAX1 inh-1 – blocks DAX1 repression of SF-1 activated StAR promoter; HEK293T StAR-luciferase reporter, SF-1/DAX-1 repression relief; inhibition, % at 6.8 µM; AID 652010; 1.1% of 370,000 active;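 active = inhibition above the mean over all tested compounds plus 3 SD, cut at about 3.6% in these data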;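 note: higher inhibition means more luminescence from relief of DAX-1 repression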
hgDAF12 agonist – hgDAF-12 agonism, primary luciferase screen. HEK293 GAL4-hgDAF12 UAS-luciferase reporter, agonist luminescence; normalized to butyrate control. activation, % at 6.8 µM. 1.8% of 370,000 active;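 active = activation above a cutoff set at the mean of all screened compounds plus 3 SD, cut at about 10% in these data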
ssDAF12 agonist – activators of S. stercoralis DAF-12 nuclear receptor; AID 652126; 1% of 370,000 active; HEK293 ssDAF-12/GRIP1 lit1-tk-luc reporter, luminescence; % of 3 µM dafachronic acid response; activation, % at 6.8 µM;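 active = activation above the mean over all tested compounds plus 3 SD, cut at about 0.9% in these data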
DAX1 inh-2 – inhibitors of human orphan nuclear receptor DAX1 (NR0B1) | inhibition, % at 6.75 µM | HEK293 Gal4-DAX1 luciferase reporter, luminescence | P51843 | 0.99% of 340,000 active;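 active = inhibition above the mean over all tested compounds plus 3 SD, cut at about 4.2% in these data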;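 note: inhibition shows as a rise in luminescence from relieved DAX1 repression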
DAX1 conf – confirmation of human DAX1 (NR0B1) inhibitors; shares compounds with DAX1 inh-1; 87% of 2,400 active; HEK293T StAR-promoter luciferase reporter, SF-1/DAX-1 repression; AID 652134; inhibition, % at 6.8 µM;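 active = inhibition above the average of every tested compound plus 3 SD, cut at about 3.8% in these data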;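 note: active compounds raise luminescence by relieving repression of the StAR reporter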
Target sequence (P51843 whole entry, looked up): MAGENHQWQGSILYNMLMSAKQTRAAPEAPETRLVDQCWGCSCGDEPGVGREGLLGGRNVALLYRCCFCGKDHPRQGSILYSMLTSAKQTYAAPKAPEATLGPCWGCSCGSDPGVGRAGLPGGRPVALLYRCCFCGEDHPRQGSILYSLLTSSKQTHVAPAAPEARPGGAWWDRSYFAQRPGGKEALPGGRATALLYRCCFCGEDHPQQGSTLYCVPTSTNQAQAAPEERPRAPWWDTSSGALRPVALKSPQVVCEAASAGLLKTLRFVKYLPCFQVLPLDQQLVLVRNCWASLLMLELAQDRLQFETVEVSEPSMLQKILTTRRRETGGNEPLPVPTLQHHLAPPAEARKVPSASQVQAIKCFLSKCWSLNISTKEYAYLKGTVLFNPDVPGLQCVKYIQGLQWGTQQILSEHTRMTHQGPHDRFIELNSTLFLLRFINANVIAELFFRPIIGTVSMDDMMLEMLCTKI
SF1 mutant ctr – nonselective inhibitor or artifact in SF-1 mutant DAX1 counter-screen. inhibition, % at 6.8 µM. HEK293 StAR-luciferase, SF-1 AF2 mutant, luminescence. 78% of 2,400 active. shares compounds with DAX1 inh-1;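 active = inhibition above the mean of all tested compounds plus 3 SD, cut at about 3% in these data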
Hits are given with their value; n = inactive; x = no result given. A selection: hits, their analogues and other compounds. The true share with any hit is near 4.5%.

SMILES | GAA850 FXN act | hcDAF-12 act | DAX1 inh-1 | hgDAF12 agonist | ssDAF12 agonist | DAX1 inh-2 | DAX1 conf | SF1 mutant ctr
COc1ccc(N=C(C)C2=C(O)c3ccccc3C2=O)cc1 | n | n | 5.0 | 12 | n | n | 19 | 5.9
Cc1ccc(C2c3c(n[nH]c3C)C(=O)N2Cc2ccccc2)cc1 (stereo unspecified) | x | n | n | n | n | x | x | x
Cc1ccnc(NC(=O)c2ccc(S(=O)(=O)N3CCC(C)CC3)cc2)c1 | n | n | 11 | 11 | n | n | 13 | 7.6
C=CCOC(=O)N[C@H](c1ccc(-c2ccccc2)cc1)[C@H](C)/C=C/CC(=O)OC | x | n | n | n | n | x | x | x
O=C1COc2ccccc2C(c2nnnn2Cc2ccccc2)N1Cc1cccs1 (stereo unspecified) | x | n | n | n | n | x | x | x
CCOc1ccc(Cc2c(Cl)nc(N)nc2Cl)cc1 | n | n | n | n | n | n | x | x
C[C@@H](NC(=O)c1ccc(C#Cc2cccc(F)c2)cn1)C(C)(C)O | x | n | n | n | n | x | x | x
Cc1ccc2sc(-c3ccc(NC(=O)/C=C\C(=O)O)cc3)nc2c1 | n | 6.2 | 5.3 | 12.0 | n | n | 9.9 | 6.5
CCN(CCN1CCCC1)C(=O)c1cc(COc2ccccc2SC)on1 | n | n | n | n | n | n | x | x
O=C1Nc2ccccc2N(C(=O)c2ccc(-c3ccccc3)cc2)C1c1nc2ccccc2[nH]1 (stereo unspecified) | x | 9.1 | 20 | 26 | n | x | 8.2 | 4.8
Cc1cc(NC(=O)c2ccc3c(c2)C(=O)N(C(C)(C)C)C3=O)no1 | n | n | n | n | n | n | x | x
CCNC(=O)COc1ccc(Br)cc1Cl | n | n | n | n | n | n | x | x
Cc1ccc(C)c(OCc2cc(C(=O)N3CCN(c4ccccc4)CC3)no2)c1 | n | n | 6.3 | n | n | n | 5.3 | 4.8
COc1ccc(C(=O)N=c2sc3c(C)ccc(OC)c3n2C)cc1 | n | n | 4.8 | 12.9 | n | n | n | n
Cc1noc(C)c1NC(=O)Nc1ccc2c(c1)C(=O)N([C@@H](C)CO)C[C@@H](C)[C@H](CN(C)S(=O)(=O)c1ccc(F)cc1)OCCCC[C@H](C)O2 | x | n | x | n | n | x | x | x
CCN(CCn1cccn1)C(=O)c1cc(COc2ccccc2SC)on1 | n | n | 4.6 | n | n | n | 7.1 | 5.4
CCC1CCc2sc(C(=O)Nc3cc(S(=O)(=O)N4CCOCC4)ccc3OC)cc2C1 (stereo unspecified) | x | n | x | n | n | x | x | x
O=C(COc1ccc(F)cc1)Nc1nccs1 | n | n | 7.5 | 12 | n | n | 11 | 6.3
Nc1ccccc1SCC(=O)N1CCc2ccccc21 | n | n | n | n | n | n | x | x
CC1CN(C(=O)CSc2nc(-c3ccc(F)cc3)cs2)CC(C)O1 (stereo unspecified) | n | n | n | n | n | n | x | x
O=C(COc1ccc(Br)cc1Cl)NC(=S)Nc1ccccn1 | n | n | 4.8 | n | n | 5.2 | 15.7 | 3.0
COC(=O)[C@]12C[C@H](CC(=O)N3CCC(c4ccccc4)CC3)C(=O)N(Cc3cccc4ccccc34)C1=C[C@H](C(C)C)O[C@@H]2C1CC1 | x | n | n | n | n | x | x | x
COc1cc(C(C[N+](=O)[O-])c2c(C)[nH]c3ccccc23)cc(OC)c1OC (stereo unspecified) | n | n | n | n | n | n | x | x
COc1ccc(Cc2c(-c3ccc(C)cc3)nc3ccc(Cl)cn23)c(C)c1 | x | n | 5.7 | 13 | n | x | 6.5 | 4.9
Cc1cc(C(=O)Nc2ccc3c(c2)OCO3)no1 | n | n | 7.8 | n | n | n | 9.1 | 7.5
SMILES | GAA850 FXN act | hcDAF-12 act | DAX1 inh-1 | hgDAF12 agonist | ssDAF12 agonist | DAX1 inh-2 | DAX1 conf | SF1 mutant ctr
O=C(COc1ccccc1Br)NC(=O)NC1CCCC1 | n | n | 4.9 | n | n | n | 7.3 | 4.3
CC(=O)c1c(C)[nH]c(C(=O)Nc2ccc(C)c(S(=O)(=O)N(C)C)c2)c1C | n | n | 13.1 | 10.5 | 1.0 | n | 14.7 | 6.7
Nc1cc2[nH]c(=O)c3ccccc3c2cc1[N+](=O)[O-] | n | n | 5.4 | n | n | n | n | n
CCCCCNC(=O)C(=O)C1C(=O)Nc2ccccc21 (stereo unspecified) | n | n | n | n | n | n | x | x
O=C(Nc1ccc(F)cc1Cl)c1ccc2c(=O)n3c(nc2c1)CCCCC3 | n | n | n | n | n | n | x | x
COc1cccc(N=CNc2cccc(OC)c2)c1 | n | n | 4.7 | n | n | n | 5.4 | 3.4

Screens (PubChem)
